# Measured values as given in the supplement of paper PMC10646978.
# ± gives the standard deviation.
# Legend:
# Conditions in all cases: modulator concentration 10 µM
# [1] = test system: RAW-Dual (murine macrophage reporter line); assay: NF-kB reporter (SEAP) activity fold change vs agonist alone; higher = enhanced NF-kB activity
# In short: (§1)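 RAW-Dual murine macrophage reporter cells were plated at 50 000 per well in 384-well plates, pin-transferred compound to 10 μM final, and pre-incubated for 1 hour at 37 °C before a PRR agonist was added and the cells incubated overnight. NF-κB activity was read from supernatant SEAP with QUANTI-Blue at 620 nm absorbance, and IRF activity from Lucia luciferase with QUANTI-Luc by luminescence. Each signal was expressed as fold change by dividing by the mean agonist-only control on the same plate. Two replicate plates were averaged, with errors obtained by propagation.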
# [2] = test system: RAW-Dual (murine macrophage reporter line); assay: IRF reporter (Lucia luciferase) activity fold change vs agonist alone; higher = enhanced IRF activity
# In short: as §1
# [3] = test system: RAW-Dual (murine macrophage reporter line); assay: viability score (confluency relative to resting cells, overnight) (fraction); higher = more viable, active = viable (0.7 or more)
# In short: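 Confluency was the readout: RAW-Dual macrophages were imaged with IncuCyte after an overnight exposure to compound at 10 μM final. IncuCyte software produced two masks over all imaged wells. The viability score expresses confluency against resting cells, and both masks had to exceed 70% of resting cells for a compound to meet the cutoff.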
# [4] = agonist: CpG ODN 1826 0.5 ug/mL
structure (smiles),measurement,setting,value
O=C(COc1cccc2ccccc12)NCc1ccncc1,NF-kB reporter,[1]; [4],0.804 ± 0.069
same,NF-kB reporter,[1]; agonist: LPS 0.1 ug/mL,1.1 ± 0.06
same,NF-kB reporter,[1]; agonist: MPLA […],1.02 ± 0.12
same,IRF reporter,[2]; agonist: 3'3'-cGAMP 10 ug/mL,0.981 ± 0.052
same,IRF reporter,[2]; agonist: LPS 0.1 ug/mL,1.34 ± 0.12
same,IRF reporter,[2]; agonist: MPLA […],1.06 ± 0.098
same,viability score,[3],1.01 (active)
O=C1c2ccccc2C(=O)C1c1ccncc1,NF-kB reporter,[1]; [4],0.885 ± 0.066
same,NF-kB reporter,[1]; agonist: LPS 0.1 ug/mL,1.03 ± 0.059
same,NF-kB reporter,[1]; agonist: MPLA […],0.944 ± 0.029
same,IRF reporter,[2]; agonist: 3'3'-cGAMP 10 ug/mL,0.757 ± 0.046
same,IRF reporter,[2]; agonist: LPS 0.1 ug/mL,0.924 ± 0.1
same,IRF reporter,[2]; agonist: MPLA […],0.799 ± 0.068
same,viability score,[3],0.994 (active)
CCN[C@H]1CN(CCCOC)S(=O)(=O)c2sc(S(N)(=O)=O)cc21,NF-kB reporter,[1]; [4],1.01 ± 0.12
same,NF-kB reporter,[1]; agonist: LPS 0.1 ug/mL,1.04 ± 0.059
same,NF-kB reporter,[1]; agonist: MPLA […],0.975 ± 0.05
same,IRF reporter,[2]; agonist: 3'3'-cGAMP 10 ug/mL,1.03 ± 0.067
same,IRF reporter,[2]; agonist: LPS 0.1 ug/mL,0.913 ± 0.042
same,IRF reporter,[2]; agonist: MPLA […],1 ± 0.12
same,viability score,[3],1 (active)
CCCOc1cccc(C(=O)Nc2scc(-c3ccccc3Cl)c2C(=O)OC)c1,NF-kB reporter,[1]; [4],0.817 ± 0.1
same,NF-kB reporter,[1]; agonist: LPS 0.1 ug/mL,0.827 ± 0.039
same,NF-kB reporter,[1]; agonist: MPLA […],1.05 ± 0.092
same,IRF reporter,[2]; agonist: 3'3'-cGAMP 10 ug/mL,1.03 ± 0.059
same,IRF reporter,[2]; agonist: LPS 0.1 ug/mL,1.54 ± 0.09
same,IRF reporter,[2]; agonist: MPLA […],1.69 ± 0.2
same,viability score,[3],1 (active)
CC(C)(C(=O)c1cccnc1)c1cccnc1 [Prestw-904],NF-kB reporter,[1]; [4],1.05 ± 0.092
same,NF-kB reporter,[1]; agonist: LPS 0.1 ug/mL,0.894 ± 0.073
same,NF-kB reporter,[1]; agonist: MPLA […],0.939 ± 0.057
same,IRF reporter,[2]; agonist: 3'3'-cGAMP 10 ug/mL,0.995 ± 0.054
same,IRF reporter,[2]; agonist: LPS 0.1 ug/mL,0.956 ± 0.12
same,IRF reporter,[2]; agonist: MPLA […],0.901 ± 0.23
same,viability score,[3],0.997 (active)
COc1ccc(-c2ccc(OCCNC(=O)Cc3ccc(Br)cc3)nn2)cc1,NF-kB reporter,[1]; [4],0.959 ± 0.049
same,NF-kB reporter,[1]; agonist: LPS 0.1 ug/mL,1.08 ± 0.084
same,NF-kB reporter,[1]; agonist: MPLA […],0.908 ± 0.055
same,IRF reporter,[2]; agonist: 3'3'-cGAMP 10 ug/mL,1.02 ± 0.085
same,IRF reporter,[2]; agonist: LPS 0.1 ug/mL,1.09 ± 0.2
same,IRF reporter,[2]; agonist: MPLA […],1.07 ± 0.31
same,viability score,[3],1 (active)
Cc1ccc(-c2nc(O)nc3ccccc23)cc1,NF-kB reporter,[1]; [4],1.28 ± 0.37
same,NF-kB reporter,[1]; agonist: LPS 0.1 ug/mL,1.11 ± 0.086
same,NF-kB reporter,[1]; agonist: MPLA […],1.07 ± 0.086
same,IRF reporter,[2]; agonist: 3'3'-cGAMP 10 ug/mL,0.786 ± 0.054
same,IRF reporter,[2]; agonist: LPS 0.1 ug/mL,0.967 ± 0.14
same,IRF reporter,[2]; agonist: MPLA […],0.966 ± 0.11
same,viability score,[3],0.931 (active)
COc1ccnc(CS(=O)c2nc3ccc(OC(F)F)cc3[nH]2)c1OC (stereo not given),NF-kB reporter,[1]; [4],1.18 ± 0.16
same,NF-kB reporter,[1]; agonist: LPS 0.1 ug/mL,0.901 ± 0.1
same,NF-kB reporter,[1]; agonist: MPLA […],0.879 ± 0.053
same,IRF reporter,[2]; agonist: 3'3'-cGAMP 10 ug/mL,0.901 ± 0.056
same,IRF reporter,[2]; agonist: LPS 0.1 ug/mL,1.07 ± 0.11
same,IRF reporter,[2]; agonist: MPLA […],1.15 ± 0.15
same,viability score,[3],0.999 (active)
COC(=O)C1=C(C)NC(C)=C(C(=O)OC(C)C)C1c1cccc2nonc12 (stereo not given),NF-kB reporter,[1]; [4],0.79 ± 0.062
same,NF-kB reporter,[1]; agonist: LPS 0.1 ug/mL,0.942 ± 0.073
same,NF-kB reporter,[1]; agonist: MPLA […],1.11 ± 0.096
same,IRF reporter,[2]; agonist: 3'3'-cGAMP 10 ug/mL,0.645 ± 0.04
same,IRF reporter,[2]; agonist: LPS 0.1 ug/mL,1.08 ± 0.07
same,IRF reporter,[2]; agonist: MPLA […],0.967 ± 0.14
same,viability score,[3],1 (active)
NC(=O)N1CCC(CC(=O)N2CCC([C@H]3c4ncc(Br)cc4CCc4cc(Cl)cc(Br)c43)CC2)CC1,NF-kB reporter,[1]; [4],0.342 ± 0.047
same,NF-kB reporter,[1]; agonist: LPS 0.1 ug/mL,0.434 ± 0.12
same,NF-kB reporter,[1]; agonist: MPLA […],0.615 ± 0.19
same,IRF reporter,[2]; agonist: 3'3'-cGAMP 10 ug/mL,0.325 ± 0.012
same,IRF reporter,[2]; agonist: LPS 0.1 ug/mL,0.889 ± 0.23
same,IRF reporter,[2]; agonist: MPLA […],1.2 ± 0.17
same,viability score,[3],0.0582 (inactive)
COC(CNC(=O)C(C)(C)Oc1ccc(Cl)cc1)c1cccc(F)c1 (stereo not given),NF-kB reporter,[1]; [4],1.27 ± 0.39
same,NF-kB reporter,[1]; agonist: LPS 0.1 ug/mL,1.07 ± 0.055
same,NF-kB reporter,[1]; agonist: MPLA […],1.14 ± 0.081
same,IRF reporter,[2]; agonist: 3'3'-cGAMP 10 ug/mL,0.96 ± 0.035
same,IRF reporter,[2]; agonist: LPS 0.1 ug/mL,0.959 ± 0.16
same,IRF reporter,[2]; agonist: MPLA […],1.04 ± 0.18
same,viability score,[3],0.973 (active)
Cl.Cl.Fc1ccc(C(c2ccc(F)cc2)N2CCN(CC=Cc3ccccc3)CC2)cc1,NF-kB reporter,[1]; [4],0.834 ± 0.063
same,NF-kB reporter,[1]; agonist: LPS 0.1 ug/mL,0.999 ± 0.065
same,NF-kB reporter,[1]; agonist: MPLA […],1.15 ± 0.029
same,IRF reporter,[2]; agonist: 3'3'-cGAMP 10 ug/mL,0.956 ± 0.089
same,IRF reporter,[2]; agonist: LPS 0.1 ug/mL,0.896 ± 0.051
same,IRF reporter,[2]; agonist: MPLA […],1.1 ± 0.16
same,viability score,[3],0.996 (active)
CN1CCC2(CC1)NC(=O)N(CC(=O)N1CCc3ccccc31)C2=O,NF-kB reporter,[1]; [4],0.927 ± 0.094
same,NF-kB reporter,[1]; agonist: LPS 0.1 ug/mL,1.14 ± 0.096
same,NF-kB reporter,[1]; agonist: MPLA […],0.942 ± 0.11
same,IRF reporter,[2]; agonist: 3'3'-cGAMP 10 ug/mL,1.01 ± 0.063
same,IRF reporter,[2]; agonist: LPS 0.1 ug/mL,1.18 ± 0.14
same,IRF reporter,[2]; agonist: MPLA […],1.2 ± 0.1
same,viability score,[3],1.02 (active)
Cc1ccc(Sc2ccccc2N2CCNCC2)c(C)c1,NF-kB reporter,[1]; [4],0.415 ± 0.1
same,NF-kB reporter,[1]; agonist: LPS 0.1 ug/mL,1.22 ± 0.065
same,NF-kB reporter,[1]; agonist: MPLA […],2.11 ± 0.33
same,IRF reporter,[2]; agonist: 3'3'-cGAMP 10 ug/mL,0.462 ± 0.015
same,IRF reporter,[2]; agonist: LPS 0.1 ug/mL,2.25 ± 0.3
same,IRF reporter,[2]; agonist: MPLA […],2.42 ± 0.23
same,viability score,[3],0.622 (inactive)
Cc1ccc(OCCCOc2cccc3cccnc23)c(Cl)c1,NF-kB reporter,[1]; [4],0.808 ± 0.076
same,NF-kB reporter,[1]; agonist: LPS 0.1 ug/mL,1.02 ± 0.056
same,NF-kB reporter,[1]; agonist: MPLA […],0.877 ± 0.057
same,IRF reporter,[2]; agonist: 3'3'-cGAMP 10 ug/mL,0.947 ± 0.077
same,IRF reporter,[2]; agonist: LPS 0.1 ug/mL,1.32 ± 0.14
same,IRF reporter,[2]; agonist: MPLA […],1.05 ± 0.076
same,viability score,[3],1.01 (active)
